SRC2 TRFRET art = flags TR-FRET format artefacts in PPARgamma SRC-2 recruitment agonist screen. TR-FRET artefact counter-screen; stronger effect = higher value. TR-FRET ratio at 8 µM. hit rate 0.4% among 200,000. AID 1049
PPARg SRC-3 ag = promotes SRC-3 coactivator recruitment by human PPARgamma | P37231 | biochemical PPARgamma/SRC-3 coactivator recruitment assay | activation, % at 8 µM | hit rate 0.26% among 200,000 | AID 731; in the data active means activation above about 23%
Target sequence (P37231 whole entry, looked up): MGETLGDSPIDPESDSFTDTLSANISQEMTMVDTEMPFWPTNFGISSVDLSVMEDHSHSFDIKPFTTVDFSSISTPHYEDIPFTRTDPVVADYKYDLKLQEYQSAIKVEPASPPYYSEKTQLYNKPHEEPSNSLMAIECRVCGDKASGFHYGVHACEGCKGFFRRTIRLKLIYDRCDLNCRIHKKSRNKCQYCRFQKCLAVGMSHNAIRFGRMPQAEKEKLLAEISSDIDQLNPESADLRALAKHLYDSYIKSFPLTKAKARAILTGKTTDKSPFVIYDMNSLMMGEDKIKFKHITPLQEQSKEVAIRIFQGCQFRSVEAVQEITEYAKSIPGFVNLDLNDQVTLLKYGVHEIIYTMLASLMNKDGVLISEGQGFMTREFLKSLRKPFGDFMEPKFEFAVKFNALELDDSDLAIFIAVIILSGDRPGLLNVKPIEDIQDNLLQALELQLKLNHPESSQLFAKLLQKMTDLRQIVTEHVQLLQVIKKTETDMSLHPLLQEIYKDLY
PPARg SRC1 recr = PPARgamma-driven SRC-1 recruitment agonism; PPARgamma-SRC-1 coactivator recruitment biochemical assay; activation, % at 8 µM; hit rate 0.41% among 200,000; AID 631; in the data active means activation above about 19%
SRC1 TRFRET art = flags TR-FRET format artefacts in PPARgamma SRC-1 recruitment agonist screen; TR-FRET ratio at 8 µM; TR-FRET detection artefact counter-screen, emission ratio; stronger effect = higher value; hit rate 0.34% among 99,000; in the data active means TR-FRET ratio above about 2300
PPARg SRC-2 ag = agonists of SRC-2 recruitment by human PPARgamma; P37231; PPARgamma LBD-SRC-2 recruitment, biochemical; activation, % at 8 µM; hit rate 0.34% among 200,000; in the data active means activation above about 22%
SRC3 TRFRET art = counter-screen for PPARgamma SRC-3 recruitment agonists: TR-FRET artefact | hit rate 0.39% among 99,000 | PPARgamma/SRC-3 format; stronger effect = higher value | TR-FRET ratio at 8 µM | AID 1048
Each line names hits and unclear results; the compound was inactive in the other large screens. A selection: hits, their analogues and other compounds. The true share with any hit is near 0.9%. Unless noted, no stated cut-off is given here; in the data, active means TR-FRET ratio above about 2000; inactive means the rest.

O=C(Nc1nc(-c2ccc3ccccc3c2)cs1)C1CCN(S(=O)(=O)c2cccs2)CC1	SRC3 TRFRET art 2381
Cc1cc(C)nc(-n2nc(C)cc2NC(=O)CN2CCc3ccccc3C2)n1	none (no result: SRC1 TRFRET art, SRC3 TRFRET art)
Cc1cc(NC(=O)c2cc(-c3cccs3)nc3ccccc23)no1	none (no result: SRC1 TRFRET art, SRC3 TRFRET art)
O=C(COc1ccc(/C=N/NC(=O)c2cc3ccccc3o2)cc1Br)Nc1ccccc1	SRC2 TRFRET art 3281, PPARg SRC-2 ag 63 (no result: SRC1 TRFRET art, SRC3 TRFRET art)
Cc1cccc(N2CCN(Cc3nc(CC4CC4)no3)CC2)n1	none
CCCn1c(C)cs/c1=N\C(=S)Nc1ccccc1	SRC3 TRFRET art 2212
COc1ccc(NCCNc2ccc(OC)cc2)cc1	PPARg SRC1 recr 20 (no result: SRC1 TRFRET art, SRC3 TRFRET art)
Cc1ccc(-c2[nH]c3ccccc3c2SCCNC(=O)c2cc3ccccc3oc2=O)cc1	none
COc1cccc(-c2cc3nc(-c4ccccc4)cc(N4CCC5(CC4)OCCO5)n3n2)c1	SRC2 TRFRET art 2317 (no result: SRC1 TRFRET art, SRC3 TRFRET art)
Cn1ncc(Br)c1C(=O)NC12CC3CC(CC(C3)C1)C2	none
CC(=O)Nc1ccc(C(=O)Nc2nc(-c3ccccn3)cs2)cc1	SRC2 TRFRET art 1977
O=C(Nc1nccs1)c1cncc(Br)c1	none
Cc1cccc(NC(=S)Nc2ccc(N3CCOCC3)cc2)c1C	SRC2 TRFRET art 1974
N#Cc1cccc(NC(=O)CSc2ccc3c4c(cccc24)C(=O)c2ccccc2-3)c1	none (no result: SRC1 TRFRET art, SRC3 TRFRET art)
COc1ccccc1C(=O)C1CCCN(C(=O)CSc2ccccn2)C1 (configuration not stated)	PPARg SRC-2 ag 24
C#CCn1c(=NC(=O)CN2C(=O)CCC2=O)sc2cc(S(N)(=O)=O)ccc21	none
Cc1ccc(-n2c(C)cc(C(=O)COc3c(CO)cc(F)cc3CO)c2C)cc1C	PPARg SRC-2 ag 22
COc1ccc2[nH]c3c(Cl)ncnc3c2c1	none
CN=C1CC(SC)=C1c1ccc(C)cc1	PPARg SRC-2 ag 24 (no result: SRC1 TRFRET art, SRC3 TRFRET art)
COc1ccc(C2CC(c3ccccc3)=NN2C(=O)COC(=O)c2cc(S(=O)(=O)N3CCOCC3)ccc2F)cc1 (configuration not stated)	SRC2 TRFRET art 2124, SRC3 TRFRET art 2106
Cc1cc(N2CCC(C(=O)NC3CCCCC3)CC2)nc(-c2ccccc2)n1	SRC3 TRFRET art 2155
CC(C)N1C(=O)CC2(CC[N+](C)(CCOC(=O)C(c3ccccc3)c3ccccc3)CC2)C1=O (configuration not stated)	none (no result: SRC1 TRFRET art, SRC3 TRFRET art)
CCCCc1ccc(C2C(C#N)=C(N)SC(N)=C2C#N)s1	PPARg SRC1 recr 21.0 (no result: SRC1 TRFRET art, SRC3 TRFRET art)
CC(C)CCSc1nc(N)c(C#N)cc1C#N	SRC2 TRFRET art 2957 (no result: SRC1 TRFRET art, SRC3 TRFRET art)
C=CCNC(=S)Nc1ccc2nsnc2c1	SRC1 TRFRET art 2407
COc1ccccc1NC(=O)CSc1nc2nc(C)cc(C)c2c(=O)[nH]1	PPARg SRC-2 ag 22.3 (no result: SRC1 TRFRET art, SRC3 TRFRET art)
CCOc1ccc(NC(=O)CC2SC(=O)N(c3ccccc3)C2=O)cc1 (configuration not stated)	none
CCN(CC)S(=O)(=O)c1ccc(NC(=O)c2cc(-c3cccs3)nc3ccccc23)cc1	none
COc1ccc(OC)c(-c2c3c([nH]c(=S)c2C#N)CCCC3)c1	SRC1 TRFRET art 2339
CCn1ncc(CNC(=O)c2cccc([N+](=O)[O-])c2)c1C	none
N#Cc1c(N)nc(SCC(=O)NC2CCCCC2)c(C#N)c1-c1ccc(Cl)cc1	PPARg SRC1 recr 42.6 (no result: SRC1 TRFRET art, SRC3 TRFRET art)
Cc1ccc(C(=O)Oc2cc(C)n(C)c(=O)c2)cc1	none (no result: SRC1 TRFRET art, SRC3 TRFRET art)
Cc1c(N=Nc2ccc(O)cc2)c(=O)n(-c2ccccc2)n1C	SRC3 TRFRET art 2164
Cn1c(=O)c2c(nc(SCC(=O)NCc3ccco3)n2C)n(C)c1=O	none (no result: SRC1 TRFRET art, SRC3 TRFRET art)
Cc1ccc2c(c1)N(CCC(=O)NCc1cccs1)C(=O)C(C)O2 (configuration not stated)	none (no result: SRC1 TRFRET art, SRC3 TRFRET art)
O=c1c(Cl)c(Nc2cccc(Cl)c2)cnn1-c1nc2ccccc2s1	SRC2 TRFRET art 2092, SRC3 TRFRET art 2400
O=C(CCNS(=O)(=O)c1cccc2nsnc12)NCc1ccccc1Cl	none
CCc1cc2ccc(C)cc2nc1SCC(=O)Nc1cc(C)on1	none
O=C(Nc1nc(-c2ccc(S(=O)(=O)N3CCCCCC3)cc2)cs1)c1cccs1	SRC2 TRFRET art 2280, PPARg SRC1 recr 22 (no result: SRC1 TRFRET art, SRC3 TRFRET art)
COc1cc(NC(=O)c2cc(Cl)ccc2Cl)ccc1-c1cc2ccccc2oc1=O	SRC2 TRFRET art 2091 (no result: SRC1 TRFRET art, SRC3 TRFRET art)

Compound activity (PubChem)
